Measured values from PubChem BioAssay AID1159580 (chemical genetic matrix, 2015).
Among all 5,500 compounds or so, about 2,000 (36%) were called active. Another 18% or so got no clear call; they are omitted. No stated cut-off is given here; in the data, active means normalized growth mostly below about 0.91 (no sharp cut-off); inconclusive means no clear call, values can overlap the other calls; inactive means mostly above about 0.92. The list shows a part of the results.

Assay: chemical genetic growth profiling, strain panel (AID 1159580);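 further: tested at 20 µM; growth read once vehicle control cultures reached saturation at 30 °C; 1 = growth at the plate median or of vehicle wells; lower values mean less growth of the strain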
Conditions: S. cerevisiae deletion strains, growth OD

Measured: normalized growth

O=C1c2ccccc2C2(c3ccccc3)NCCN12 (configuration not stated)
inactive: locus YAL013W, strain DEP1, hits give low values 1 | locus YBR229C, strain ROT2, hits give low values 1.01 | locus YCL061C, strain MRC1, hits give low values 0.987 | locus YDL101C, strain DUN1, hits give low values 0.982 | locus YDR150W, strain NUM1, hits give low values 0.989 | locus YEL061C, strain CIN8, hits give low values 1.02 | locus YGR078C, strain PAC10, hits give low values 1.01 | locus YHR030C, strain SLT2, hits give low values 0.972 | locus YHR087W, strain rtc3, hits give low values 0.993 | locus YJL187C, strain SWE1, hits give low values 0.997 | locus YJR043C, strain POL32, hits give low values 0.956 | locus YJR075W, strain HOC1, hits give low values 1.01 | locus YLR039C, strain RIC1, hits give low values 0.976 | locus YLR058C, strain SHM2 (second series), hits give low values 0.997 | locus YLR085C, strain ARP6, hits give low values 1.04 | locus YLR262C, strain YPT6, hits give low values 0.968 | locus YML094W, strain GIM5, hits give low values 1.04 | locus YMR219W, strain ESC1, hits give low values 1 | locus YMR263W, strain SAP30, hits give low values 1.01 | locus YNL128W, strain TEP1, hits give low values 0.983 | locus YNL153C, strain GIM3, hits give low values 1.01 | locus YNL298W, strain CLA4 (second series), hits give low values 0.995 | locus YNL322C, strain KRE1, hits give low values 0.996 | locus YNR030W, strain Alg12, hits give low values 0.982 | locus YPL055C, strain LGE1, hits give low values 1.04 | locus YPL241C, strain CIN2, hits give low values 1.02 | locus YPR135W, strain CTF4, hits give low values 0.957
